# Data reported in PubChem BioAssay AID720487 (Milwaukee Institute for Drug Discovery, 2013).
# This is one part of the list. Unmarked numbers belong to inactive results.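 How the source made its calls: active means fluorescence interference ratio at or above 1.2, signal boosting, or at or below 0.8, signal quenching; inactive means ratio between 0.8 and 1.2.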
# Assay: Cy5 fluorescence interference with SSB-bound oligo, artefact control for HCV NS3 helicase inhibitor project, biochemical, E. coli SSB, selected ChemBridge compounds (AID 720487);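 further: ratio of compound well signal to mean negative control signal so 1 means no effect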
# Details: Cy5-dT15/E. coli SSB fluorescence interference; at 100 µM; actives lie on both sides
compound,measurement,value
CCOc1cc(C=C2C(=O)NC(=O)NC2=O)cc(Br)c1OCCOc1ccccc1C,fluorescence interference ratio,0.894
